# Measurements reported in PubChem BioAssay (NCATS).
# Inconclusive results are not listed. Values without a mark were called inactive. Calls of active or inactive are those of the source. Calls come from the whole dose curve; as a rule, active = well fitted cell-killing curve with a large enough effect; inconclusive = small, poorly fitted or top-dose-only effect, or effect the other way; inactive = no such curve, though single readings can be large or run the other way.
# What was measured:
# [1] = Quantitative High-Throughput drug screen in 47 multiple myeloma cell lines against the NCATS MIPE library collection: KMS28PE_JCRB cell viability assay (AID 1918983); note: nearly all actives have a fitted effect of over 35% in size
# Summary of the method: (§1)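 MIPE 4.0 approved/investigational drugs; 500 cells/well; 48 h 37 °C humidified 5% CO2; CTG luminescence readout; DMSO = 100%, media = 0% viability.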
# [2] = Quantitative High-Throughput drug screen in 47 multiple myeloma cell lines against the NCATS MIPE library collection: L363_DSMZ cell viability assay (AID 1918984); note: nearly all actives have a fitted effect of over 40% in size
# Summary of the method: as §1
# [3] = Quantitative High-Throughput drug screen in 47 multiple myeloma cell lines against the NCATS MIPE library collection: OCIMY7_PLB cell viability assay (AID 1918987); settings: OCI-MY7 myeloma viability, CellTiter-Glo ATP, 48 h; viability (% of DMSO): at 45.8 µM (top of the series); note: nearly all actives have a fitted effect of over 65% in size
# Summary of the method: as §1
# [4] = Quantitative High-Throughput drug screen in 47 multiple myeloma cell lines against the NCATS MIPE library collection: OCIMY5_PLB cell viability assay (AID 1918988); note: nearly all actives have a fitted effect of over 65% in size;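 for viability, % of control: 100% = DMSO-treated wells and 0% = wells with media alone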
# Summary of the method: as §1
# [5] = Quantitative High-Throughput drug screen in 47 multiple myeloma cell lines against the NCATS MIPE library collection: OPM1_PLB cell viability assay (AID 1918989); note: nearly all actives have a fitted effect of over 40% in size
# Summary of the method: as §1
# [6] = Quantitative High-Throughput drug screen in 47 multiple myeloma cell lines against the NCATS MIPE library collection: SKMM1_PLB cell viability assay (AID 1919863); settings: SKMM1 myeloma viability, CellTiter-Glo ATP, 48 h; viability: stronger effect = lower value; note: nearly all actives have a fitted effect of over 35% in size
# Summary of the method: as §1
# [7] = Quantitative High-Throughput drug screen in 47 multiple myeloma cell lines against the NCATS MIPE library collection: XG6_PLB cell viability assay (AID 1919865); note: nearly all actives have a fitted effect of over 40% in size
# Summary of the method: as §1
# [8] = Quantitative High-Throughput drug screen in 47 multiple myeloma cell lines against the NCATS MIPE library collection: XG1_PLB cell viability assay (AID 1919866); note: nearly all actives have a fitted effect of over 35% in size
# Summary of the method: as §1
# [9] = Quantitative High-Throughput drug screen in 47 multiple myeloma cell lines against the NCATS MIPE library collection: VP6_DJ cell viability assay (AID 1919867); note: nearly all actives have a fitted effect of over 40% in size;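 for viability (% of DMSO): 100% = DMSO-only wells and 0% = wells with media alone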
# Summary of the method: as §1
# [10] = Quantitative High-Throughput drug screen in 47 multiple myeloma cell lines against the NCATS MIPE library collection: UTMC2_PLB cell viability assay (AID 1919868); settings: CellTiter-Glo ATP luminescence, 48 h; viability (% of DMSO control): at 45.8 µM (top of the series); note: nearly all actives have a fitted effect of over 55% in size;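 for viability (% of DMSO control): 100% = DMSO-only wells and 0% = media-only wells without cells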
# Summary of the method: as §1
# [11] = Quantitative High-Throughput drug screen in 47 multiple myeloma cell lines against the NCATS MIPE library collection: PE2_PLB cell viability assay (AID 1919869); note: nearly all actives have a fitted effect of over 35% in size;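 for viability (% of control): 100% = DMSO-only wells and 0% = cell-free media-only wells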
# Summary of the method: as §1
# [12] = Quantitative High-Throughput drug screen in 47 multiple myeloma cell lines against the NCATS MIPE library collection: RPMI8226_ATCC cell viability assay (AID 1919871); note: nearly all actives have a fitted effect of over 30% in size
# Summary of the method: as §1
# [13] = Quantitative High-Throughput drug screen in 47 multiple myeloma cell lines against the NCATS MIPE library collection: OPM2_DSMZ cell viability assay (AID 1919872); note: nearly all actives have a fitted effect of over 30% in size
# Summary of the method: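 Viability readout: CellTiter-Glo luminescence following 5 min room-temperature incubation with reagent. Prior exposure: 48 h, 37C, humidified 5% CO2, 500 cells per well.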
# [14] = Quantitative High-Throughput drug screen in 47 multiple myeloma cell lines against the NCATS MIPE library collection: KMS11_JCRBsus cell viability assay (AID 1919873); note: nearly all actives have a fitted effect of over 50% in size;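 for viability (% of control): 100% = DMSO-only wells and 0% = media-only wells without cells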
# Summary of the method: as §1
# [15] = Quantitative High-Throughput drug screen in 47 multiple myeloma cell lines against the NCATS MIPE library collection: KMS34_JCRB cell viability assay (AID 1918985); note: nearly all actives have a fitted effect of over 40% in size
# Summary of the method: as §1
# [16] = Quantitative High-Throughput drug screen in 47 multiple myeloma cell lines against the NCATS MIPE library collection: U266_ATCC cell viability assay (AID 1919864); note: nearly all actives have a fitted effect of over 35% in size;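 for viability (% of DMSO control): 0% = media-only wells without cells and 100% = DMSO-only wells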
# Summary of the method: as §1
# [17] = Quantitative High-Throughput drug screen in 47 multiple myeloma cell lines against the NCATS MIPE library collection: KMS28BM_JCRB cell viability assay (AID 1919874); note: nearly all actives have a fitted effect of over 35% in size
# Summary of the method: as §1
# [18] = Quantitative High-Throughput drug screen in 47 multiple myeloma cell lines against the NCATS MIPE library collection: PCM6_Riken cell viability assay (AID 1919870); note: nearly all actives have a fitted effect of over 30% in size
# Summary of the method: as §1
# Potency is the fitted concentration of half-maximal effect.
smiles,measurement,setting,value
O=C(O)C[C@H](O)C[C@H](O)C=Cc1c(C2CC2)nc2ccccc2c1-c1ccc(F)cc1,Potency,[1],14.8 µM (active)
same,Potency,[2],5.26 µM (active)
same,Potency,[3],2.35 µM (active)
same,Potency,[4],20.9 µM (active)
same,Potency,[5],2.64 µM (active)
same,Potency,[6],11.8 µM (active)
same,Potency,[7],18.7 µM (active)
same,Potency,[8],3.32 µM (active)
same,Potency,[9],16.6 µM (active)
same,Potency,[10],9.35 µM (active)
same,Potency,[11],4.69 µM (active)
same,Potency,[12],16.6 µM (active)
CCc1nc(-c2cccc(C)c2)c(-c2ccnc(NC(=O)c3ccccc3)c2)s1,Potency,[1],20.9 µM (active)
same,Potency,[2],inactive
same,Potency,[4],16.6 µM (active)
same,Potency,[5],13.2 µM (active)
same,Potency,[6],7.43 µM (active)
same,Potency,[7],20.9 µM (active)
same,Potency,[10],23.5 µM (active)
same,Potency,[11],13.2 µM (active)
same,Potency,[13],18.7 µM (active)
same,Potency,[14],20.9 µM (active)
C=C(C)[C@@H]1CC[C@]2(C(=O)O)CC[C@]3(C)[C@H](CC[C@@H]4[C@@]5(C)CC[C@H](O)C(C)(C)[C@@H]5CC[C@]43C)[C@@H]12,Potency,[1],3.72 µM (active)
same,Potency,[2],inactive
same,Potency,[15],inactive
same,Potency,[4],5.9 µM (active)
same,Potency,[5],inactive
same,Potency,[6],0.935 µM (active)
same,Potency,[16],inactive
same,Potency,[7],2.96 µM (active)
same,Potency,[8],inactive
same,Potency,[9],7.43 µM (active)
same,Potency,[11],inactive
same,Potency,[12],5.26 µM (active)
same,Potency,[13],inactive
same,Potency,[14],inactive
same,Potency,[17],inactive
C[C@H]1COc2c(N3CCN(C)CC3)c(F)cc3c(=O)c(C(=O)O)cn1c23,Potency,[1],inactive
same,Potency,[2],inactive
same,Potency,[15],inactive
same,Potency,[3],inactive
same,Potency,[4],inactive
same,Potency,[5],inactive
same,Potency,[16],inactive
same,Potency,[7],inactive
same,Potency,[8],inactive
same,Potency,[10],inactive
same,Potency,[11],inactive
same,Potency,[12],inactive
same,Potency,[13],inactive
same,Potency,[17],inactive
CC(C)(C)[C@H](NC(=O)c1ccc(N)c(Cl)c1)C(=O)N1CCC[C@@H]1C(=O)N[C@H](C#N)CC(=O)O,"viability, % of DMSO control",[1],131% [at 3.51 µM]
same,viability (% of control),[2],111% [at 3.51 µM]
same,"viability, percent of control",[15],103% [at 3.51 µM]
same,"viability, % of control",[4],135% [at 3.51 µM]
same,viability (% of control),[5],141% [at 3.51 µM]
same,viability,[6],125%
same,viability (% of DMSO control),[16],129% [at 3.51 µM]
same,viability (% of control),[7],104% [at 3.51 µM]
same,Potency,[9],0.834 µM (active)
same,viability (% of DMSO control),[10],157% [at 3.51 µM]
same,viability (% of control),[11],118% [at 3.51 µM]
same,viability (% of DMSO),[13],102% [at 3.51 µM]
same,viability (% of control),[14],102% [at 3.51 µM]
O=c1[nH]c(=O)n([C@H]2C[C@@H](O)[C@@H](CO)O2)cc1C=CBr,Potency,[1],inactive
same,Potency,[2],inactive
same,Potency,[15],inactive
same,Potency,[5],0.105 µM (active)
same,Potency,[16],inactive
same,Potency,[7],inactive
same,Potency,[8],inactive
same,Potency,[9],inactive
same,Potency,[11],inactive
same,Potency,[18],inactive
same,Potency,[12],inactive
same,Potency,[13],inactive
same,Potency,[17],inactive
CC(=O)O[C@]1(C(C)=O)CC[C@H]2[C@@H]3C=C(C)C4=CC(=O)CC[C@]4(C)[C@@H]3CC[C@@]21C,Potency,[1],inactive
same,Potency,[2],9.35 µM (active)
same,Potency,[15],inactive
same,Potency,[16],8.33 µM (active)
same,Potency,[7],4.18 µM (active)
same,Potency,[8],6.62 µM (active)
same,Potency,[9],7.43 µM (active)
same,Potency,[18],6.62 µM (active)
same,Potency,[12],14.8 µM (active)
same,Potency,[13],inactive
same,Potency,[17],inactive
N#CC(=Cc1ccc(O)c(O)c1)C(=O)NCc1ccccc1,Potency,[1],inactive
same,Potency,[2],3.32 µM (active)
same,Potency,[3],5.9 µM (active)
same,Potency,[4],20.9 µM (active)
same,Potency,[5],9.35 µM (active)
same,Potency,[16],26.4 µM (active)
same,Potency,[7],8.33 µM (active)
same,Potency,[9],18.7 µM (active)
same,Potency,[11],14.8 µM (active)
same,Potency,[18],10.5 µM (active)
same,Potency,[13],inactive
CC(C)NC[C@@H](C(=O)N1CCN(c2ncnc3c2[C@H](C)C[C@H]3O)CC1)c1ccc(Cl)cc1,Potency,[1],1.48 µM (active)
same,Potency,[2],0.0372 µM (active)
same,Potency,[15],14.8 µM (active)
same,Potency,[4],1.66 µM (active)
same,Potency,[6],10.5 µM (active)
same,Potency,[16],18.7 µM (active)
same,Potency,[7],1.66 µM (active)
same,Potency,[8],1.87 µM (active)
same,Potency,[9],0.833 µM (active)
same,Potency,[10],0.105 µM (active)
same,Potency,[18],1.32 µM (active)
same,Potency,[12],11.8 µM (active)
same,Potency,[13],18.7 µM (active)
same,Potency,[14],4.69 µM (active)
same,Potency,[17],2.96 µM (active)
COc1cc([C@@H]2c3cc4c(cc3[C@@H](O[C@@H]3O[C@@H]5CO[C@@H](c6cccs6)O[C@@H]5[C@H](O)[C@@H]3O)[C@H]3COC(=O)[C@H]23)OCO4)cc(OC)c1O,Potency,[1],2.64 µM (active)
same,Potency,[2],0.833 µM (active)
same,Potency,[15],1.87 µM (active)
same,Potency,[4],1.66 µM (active)
same,Potency,[5],1.18 µM (active)
same,Potency,[6],5.26 µM (active)
same,Potency,[16],14.8 µM (active)
same,Potency,[7],0.0469 µM (active)
same,Potency,[8],0.526 µM (active)
same,Potency,[9],0.469 µM (active)
same,Potency,[10],0.0526 µM (active)
same,Potency,[11],0.166 µM (active)
same,Potency,[18],0.662 µM (active)
same,Potency,[13],4.18 µM (active)
same,Potency,[14],1.32 µM (active)
same,Potency,[17],1.32 µM (active)
Cc1cc(Nc2ncc3c(n2)N(C)C(=O)N(c2cc(NC(=O)c4cccc(C(F)(F)F)c4)ccc2C)C3)n(C)n1,Potency,[1],1.32 µM (active)
same,Potency,[2],1.32 µM (active)
same,Potency,[3],0.526 µM (active)
same,Potency,[4],0.935 µM (active)
same,Potency,[5],0.235 µM (active)
same,Potency,[16],1.32 µM (active)
same,Potency,[7],0.935 µM (active)
same,Potency,[8],2.35 µM (active)
same,Potency,[9],0.935 µM (active)
same,Potency,[10],0.418 µM (active)
same,Potency,[11],0.743 µM (active)
same,Potency,[18],1.87 µM (active)
same,Potency,[13],0.743 µM (active)
same,Potency,[14],0.235 µM (active)
same,Potency,[17],3.32 µM (active)
